Compounds with a hit are over-represented: about 28% of the library has one in this group of screens.
CYP2C19 act: increases human CYP2C19 enzyme activity. P33261. recombinant CYP2C19, luciferin-H EGE luminescence; stronger effect = higher value; 0 = fully inhibited enzyme, 1 = untreated enzyme. activation factor at 5 µM. 96,000 tested, under 10 active;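 active = activation factor of at least 2 at 5 µM in the primary screen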;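 note: 0 = wells with 2.5 mM tranylcypromine and 1 = vehicle-only wells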
CYP2C9 inhib: human CYP2C9 inhibition. P11712. inhibition, % at 5 µM. CYP2C9 Supersomes, luciferin-H conversion, luminescence. AID 777. actives 20% (n = 96,000);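 active = blocking of liver enzyme CYP2C9 beyond about 50% at 5 µM, limit read from the data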
Target sequence (P11712 whole entry, looked up): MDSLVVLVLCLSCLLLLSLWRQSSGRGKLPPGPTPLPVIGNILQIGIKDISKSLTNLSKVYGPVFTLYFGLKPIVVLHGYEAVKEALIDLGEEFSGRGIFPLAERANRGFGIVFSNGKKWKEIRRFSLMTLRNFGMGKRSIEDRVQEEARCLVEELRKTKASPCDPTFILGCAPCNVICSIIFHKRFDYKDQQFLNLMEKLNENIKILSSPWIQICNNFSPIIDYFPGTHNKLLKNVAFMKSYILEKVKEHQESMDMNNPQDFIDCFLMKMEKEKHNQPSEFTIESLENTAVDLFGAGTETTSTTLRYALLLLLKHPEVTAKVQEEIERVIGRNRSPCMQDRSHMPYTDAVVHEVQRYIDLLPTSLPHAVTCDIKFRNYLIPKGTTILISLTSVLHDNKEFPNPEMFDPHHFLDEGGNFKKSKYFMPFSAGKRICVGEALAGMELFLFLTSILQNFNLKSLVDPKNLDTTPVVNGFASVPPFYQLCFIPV
CYP2C19 inhib: blocks human cytochrome P450 2C19. P33261. actives 21% (n = 96,000). CYP2C19 Supersomes, luciferin-H EGE luminescence, 30 min. AID 778. inhibition, % at 5 µM;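 active = CYP2C19 inhibition above a set limit at 5 µM in the primary screen, cut at about 50% in these data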;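 note: plate controls were negative control wells for no effect and 2.5 mM tranylcypromine positive control for full effect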
CYP2C9 activ: increases human cytochrome P450 2C9 activity. P11712. recombinant CYP2C9, luciferin-H conversion, luminescence; stronger effect = higher value; factor 1 = untreated enzyme, 0 = blocked. activation factor at 5 µM. actives 1.4% (n = 96,000);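 active = activation factor of 2 or more for CYP2C9 at a 5 µM dose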;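 note: 0 = sulfaphenazole-blocked wells and 1 = vehicle-only wells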
Mac1 fbg inh: inhibitors of human CD11b/CD18 binding to fibrinogen; P05107+P11215; K562 CD11b/CD18 adhesion to fibrinogen, ATPlite luminescence; Mn2+ added to activate the integrin; inhibition, % at 10 µM; actives 0.54% (n = 93,000); AID 1497;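 active = primary inhibition of 50% or more at 10 µM, then 40% or more on retest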
CD11b adhes enh: increases human CD11b/CD18 adhesion to fibrinogen. P05107+P11215. K562 CD11b/CD18 adhesion to fibrinogen, ATPlite luminescence. activation, % at 10 µM. actives 0.07% (n = 93,000). AID 1499;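 active = 10 µM primary screen giving 50% or more activity, confirmed by 40% or more on retest at that dose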
The depositor's hits bear a star; . = no result given.

SMILES	CYP2C19 act	CYP2C9 inhib	CYP2C19 inhib	CYP2C9 activ	Mac1 fbg inh	CD11b adhes enh
CCCCN1CCc2c([nH]c3c(C)cccc23)C1=O	0.5	48	46	0.5	3	-1
Cn1c(Cn2c(=O)sc3ccccc32)nnc1SCc1cccnc1	0.6	1	42	1	-14	9
CCOC(=O)COc1ccc(S(=O)(=O)Nc2cccc(SC)c2)cc1	0.1	78*	88*	0.2	16	-5
Cc1cccn2c(=O)c(/C=C(\C#N)C(=O)NCc3ccco3)c(N3CCCCC3)nc12	.	.	.	.	8	4
Cc1ccc(C2CC(=O)N(c3ccc(F)cc3)C3=C2C(=O)CCC3)cc1 (stereo not drawn)	0.8	29	17	0.7	24	0
CC(=O)N=c1sc2nc3ccccc3nc2n1N(C(C)=O)C(C)=O	1.2	-22	-18	1.2	9	-2
COc1ccnc(Nc2ccc(C)c(C)c2)c1C#N	1.1	0	-14	1	-9	1
COc1ccc(-c2noc(CCC(=O)N3CCN(Cc4ccccc4)CC3)n2)cc1	0.1	95*	94*	0	-14	-2
COC(=O)c1cc(OC)c(OC)cc1NC(=O)Cn1nnc(-c2ccccc2Cl)n1	0.9	19	14	0.8	-1	19
Cc1ccc(S(=O)(=O)N(CC(O)CN2C(=O)NC(C)(C)C2=O)c2ccccc2)cc1 (stereo not drawn)	0.7	14	32	0.9	.	.
Cc1nnc(SCC(=O)Nc2ccc(N3CCOCC3)cc2)o1	1.1	-6	-9	1.1	-28	0
Cc1cc(N2C(=O)C(=O)/C(=C(/O)c3ccc(F)cc3)C2c2cccc(Br)c2)no1 (stereo not drawn)	0.8	61*	20	0.4	-2	0
C=CCn1c(N)c(C(=O)NCc2ccco2)sc1=S	0.4	64*	60*	0.4	2	5
CCOC(=O)c1c(NC(=O)CC)sc(C(C)=O)c1C	0.3	77*	69*	0.2	-12	-3
COc1cccc(C(c2nnnn2C(C)(C)C)N2CCN(C3CCCCC3)CC2)c1OC (stereo not drawn)	1	8	4	0.9	-16	0
CCn1c(SCC(=O)Nc2ccc3c(c2)c2ccccc2n3CC)nnc1-c1ccco1	0.2	28	85*	0.7	.	.
O=C(NNc1ccc([N+](=O)[O-])cc1)C12CC3CC(CC(C3)C1)C2	0.9	-6	8	1.1	.	.
Cc1ccc(Cl)cc1N1CCN(C(=O)c2ccc(NS(=O)(=O)c3c(C)noc3C)cc2)CC1	0.9	100*	15	0	21	-2
CC(C)C(NC(=S)NCc1ccccc1)C(=O)O (stereo not drawn)	0.1	34	86*	0.7	2	-4
CCOC(=O)C1CCN(c2c(NC3CCCCCCC3)c(=O)c2=O)CC1	0.9	13	8	0.9	13	-4
CCOC(=O)CN1C(=O)COc2ccc(C(C)(C)C)cc21	0.6	10	42	0.9	-2	-2
CC1CCC(NC(=O)CN2C(=O)COc3ccc(S(=O)(=O)N4CCCC4)cc32)CC1 (stereo not drawn)	.	.	.	.	-3	4
O=C(CSc1nc2ccccc2c(=O)n1Cc1ccccc1)NCc1ccco1	0.9	0	9	1	.	.
O=C(CCCn1c(=S)[nH]c2ccccc2c1=O)N1CCCCC1	0.2	34	81*	0.7	-9	-4
CC1(C)CC(=O)c2cnn(-c3nc4ccccc4[nH]3)c2C1	0.2	56*	80*	0.4	1	1
SMILES	CYP2C19 act	CYP2C9 inhib	CYP2C19 inhib	CYP2C9 activ	Mac1 fbg inh	CD11b adhes enh
C=CCc1ccc(OCCn2cccc2C=O)c(OC)c1	0.3	39	70*	0.6	.	.
Nn1cc(-c2ccccc2)nc1SCC(=O)NC1CCS(=O)(=O)C1 (stereo not drawn)	0.9	-1	10	1	-9	-6
CC(C)(C)c1nc(CN2CCOCC2)ccc1O	0.4	-6	60*	1.1	-12	-2
Cc1nn(Cc2ccc(Cl)cc2)c(C)c1NC(=O)c1noc2c1CCc1ccccc1-2	1	-8	-1	1.1	54	2
CCOC(=O)C(NC(=O)c1ccccc1)(N1CCCC1=O)C(F)(F)F (stereo not drawn)	0.5	17	53*	0.8	45	4
COC(=O)C1=C(CSCc2ccco2)NC(=O)NC1c1cc(C)ccc1C (stereo not drawn)	0.1	80*	91*	0.2	-4	1
Cc1cc2c(=O)n(Cc3ccco3)c(SCC(=O)c3ccc(Cl)s3)nc2s1	0.4	76*	57*	0.2	62	1
Cc1ccc(C)c(N2CCN(C(=O)CCCOc3cc(=O)n(C)c4ccccc34)CC2)c1	0.1	90*	94*	0.1	3	0
COCCOC(=O)C1=C(C)N=C2SCCC(=O)N2C1c1cccc(Br)c1 (stereo not drawn)	0.7	47	30	0.5	-9	-1
Cc1ccc(C)c2[nH]c(=O)c(CN(Cc3ccc4c(c3)OCO4)Cc3nnnn3Cc3ccco3)cc12	0.6	75*	38	0.2	4	2
CS(=O)(=O)N(CC(=O)N1CCN(c2ccccc2)CC1)c1ccc(Cl)c(C(F)(F)F)c1	0	-83	96*	1.8	-36	-4
COc1ccc(C(=O)CSc2nnc(COc3ccc(C#N)cc3)n2-c2ccccc2)cc1	1.1	-11	-14	1.1	-3	0
Cc1ccc(C(=O)NCCSc2ccc(Cl)cc2)cc1S(=O)(=O)Nc1ccccc1	0.6	52*	39	0.5	.	.
CN(c1ccc(C(=O)Nc2ccccc2C(F)(F)F)cc1)S(C)(=O)=O	0.8	-2	15	1	-2	2
CCC(=O)N1CCc2cc(S(=O)(=O)CCC(=O)NCCc3ccc(OC)c(OC)c3)ccc21	0.7	55*	28	0.4	-24	6
CN(CCOC(=O)c1ccco1)Cc1ccccc1	0.7	7	26	0.9	-10	-4
O=C(c1ccc(F)cc1)C1CCN(C(=O)NCc2ccccc2)CC1	0.9	19	7	0.8	-6	0
CCCc1cc(=O)[nH]c(SCc2cc(Cl)ccc2OC(F)F)n1	0.7	60*	28	0.4	.	.
COc1cc([C@H]2[C@@H]3CCCC[C@]3(O)CCN2Cc2ccccc2F)ccc1O	0.2	37	83*	0.6	-9	0
O=C(Cn1cc2c(n1)CCCC2)NCc1cccc(Cl)c1	0.5	-93	48	1.9	4	0
COc1ccc(C(N)=S)cc1	.	.	.	.	12	-2
CCNC(=O)COC(=O)C1C(C(=O)OCC)=C(C)NC(C)=C1C(=O)OCC	0.1	75*	86*	0.3	-4	-3
O=C(COC(=O)c1ccccc1Nc1ccccc1)c1ccccc1	0.7	57*	30	0.4	.	.
